A short description of assay [1]: yeast TOR pathway RPL19A-GFP modulators, primary screen, cell-based, S. cerevisiae, multiplex flow cytometry (AID 1862; in the data active = percent of DMSO control GFP below about 86%;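 note: lower values mimic rapamycin by blocking the RPL19A rise seen in DMSO cells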). The following applies: S. cerevisiae RPL19A-GFP strain, flow cytometry fluorescence, 3 h; at 10 µM; stronger effect = lower value.
Assay [2] is described as follows: modulators of MEP2-GFP levels in yeast, primary screen, S. cerevisiae, multiplex flow cytometry (AID 1867;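 active = GFP response, as percent of the DMSO control, above the screen-wide mean plus 3 SD, about 139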;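 note: median GFP channel fluorescence of barcode-gated MEP2-GFP cells measured by flow cytometry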). Conditions: S. cerevisiae MEP2-GFP strain, 3 h, at 10 µM, stronger effect = higher value, 100% means same as DMSO wells. (A flow cytometer gives signals particle by particle.)
The nature of assay [3]: modulators of CIT2-GFP expression in yeast, primary screen, S. cerevisiae, GFP fusion, multiplex flow cytometry (AID 1870;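 active = percent response above a set limit, the screen-wide mean plus 3 SD, cut at about 130% in these data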;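 note: barcoded CIT2-GFP strain pooled with four other GFP strains with rapamycin as positive control; median GFP fluorescence per well over plate mean of DMSO wells so 100% = DMSO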). Conditions: 3 h, at 10 µM, stronger effect = higher value.
Assay [4] is described as follows: modulators of LAP4-GFP expression in yeast, primary screen, S. cerevisiae, multiplex flow cytometry (AID 1873;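 active = GFP signal, as percent of the solvent control, above the screen mean plus 3 SD, about 149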). The following applies: 3 h, at 10 µM, stronger effect = higher value.
The nature of assay [5]: modulators of AGP1-GFP expression in yeast TOR pathway, primary screen, cell-based, multiplex flow cytometry, S. cerevisiae (AID 1887;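 active = GFP signal above the screen-wide mean plus 3 SD, that is over about 124.5% of the solvent control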;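 note: AGP1-GFP fusion strain of S. cerevisiae within a five-strain barcoded multiplex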). Conditions: 3 h, at 10 µM, stronger effect = higher value.
Assay [6] can be described thus: inhibitors of CD8+ T cell-vesicle binding, pilot screen, LFA-1/ICAM-1 modulator project, MLPCN validation set, flow cytometry (AID 2523;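 active = response below a set limit, under 55% cells CD8-positive and vesicle-bound, and CD8 cells' 90th-percentile brightness under 279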;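 for vesicle binding response: mean PE anti-B7-1 fluorescence of CD8+ cells relative to row control; 100% = QL9-loaded vesicles with DMSO vehicle in the same plate row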). The following applies: 2C mouse CD8+ T cells, at 7 µM, stronger effect = lower value; double positive events: measured here: CD8+/vesicle+ event percentage.
Assay [7] concerns the target Integrin beta-1 (Homo sapiens) + Integrin alpha-4 (Homo sapiens) (UniProt P13612+P05556). As to the kind of experiment: inhibition of HUTS-21 binding to VLA-4, pilot screen, VLA-4 allosteric modulator project, U937 cells, HUTS-21 mAb, flow cytometry, validation set (AID 2674).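 Note: antibody binding induced by the VLA-4 ligand LDV present at three times its Kd; 0% = LDV ligand with antibody and no compound and 100% = antibody without LDV.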 The following applies: HUTS-21 LIBS mAb binding, at 6.7 µM, stronger effect = higher value, binding induced by LDV ligand.

A short description of assay [8]: superoxide lowering in aged yeast cells, pilot screen, validation compound set (AID 2706;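 active = superoxide response below 65% of plate, a cut near 3 SD across the whole screen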;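 note: yeast exposed to compound for one week at 30 degrees C before staining; 100% = mean of all compound wells on the same plate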). The following applies: S. cerevisiae aging, superoxide DHE fluorescence; at 10 µM; stronger effect = lower value.
Assay [9] addresses Beta-adrenergic receptor kinase 1 (Homo sapiens) (UniProt P25098). As to the kind of experiment: GRK2 binders displacing RNA aptamer, biochemical, validation, human GRK2, bead flow cytometry (AID 488806;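 active = aptamer binding inhibition above 30%, about 3 SD of noise from non-fluorescent compounds; inactive = inhibition at or below 30%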). Conditions: bead-bound GRK2, FAM-aptamer displacement, at 10 µM, stronger effect = higher value.
The target of assay [10] is Beta-2 adrenergic receptor (Homo sapiens) (UniProt P07550). As to the kind of experiment: beta2AR agonists driving receptor internalization, pilot screen, cell-based, FAP fluorogen, flow cytometry, validation set (AID 504459;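 active = percent response above 42, roughly 3 SD of non-fluorescent test compounds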;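 note: agonist-driven loss of surface beta2AR via internalization measured by FAP dye flow cytometry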). The following applies: Am2.2-beta2AR cells, FAP surface receptor flow cytometry; at 10 µM; stronger effect = higher value.
Beta-2 adrenergic receptor (Homo sapiens), sequence (P07550 whole entry, looked up): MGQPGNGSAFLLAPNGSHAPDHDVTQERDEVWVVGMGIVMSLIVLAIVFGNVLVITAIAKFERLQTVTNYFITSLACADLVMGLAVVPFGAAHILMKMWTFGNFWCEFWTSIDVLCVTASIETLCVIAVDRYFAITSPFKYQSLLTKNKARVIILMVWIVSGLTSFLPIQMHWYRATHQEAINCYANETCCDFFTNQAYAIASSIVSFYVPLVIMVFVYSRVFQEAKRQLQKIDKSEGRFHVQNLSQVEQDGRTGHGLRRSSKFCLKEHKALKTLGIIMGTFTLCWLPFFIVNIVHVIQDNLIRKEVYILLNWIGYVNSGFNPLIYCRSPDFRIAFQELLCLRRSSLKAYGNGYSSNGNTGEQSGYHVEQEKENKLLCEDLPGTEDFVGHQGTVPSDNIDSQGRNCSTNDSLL
Assay [11] deals with AP-2 complex subunit beta (Homo sapiens) (UniProt P63010). Briefly: inhibitors of arrestin peptide binding to AP2, pilot screen, biochemical, validation set, GST-AP2 beads, flow cytometry (AID 504541;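 active = inhibition above 54%, about 3 SD of non-fluorescent compounds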;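 note: AP2 carries R879A mutation and is captured from E. coli lysate; bead-bound FITC arrestin peptide fluorescence measuring arrestin peptide binding to AP2; 0% = DMSO wells and 100% = excess unlabeled arrestin peptide control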). Conditions: FITC arrestin peptide, at 10 µM, stronger effect = higher value, AP2 beta2 appendage fragment, R879A mutant.
AP-2 complex subunit beta (Homo sapiens), sequence (P63010 whole entry, looked up, the tested form may be a part, one chain of several): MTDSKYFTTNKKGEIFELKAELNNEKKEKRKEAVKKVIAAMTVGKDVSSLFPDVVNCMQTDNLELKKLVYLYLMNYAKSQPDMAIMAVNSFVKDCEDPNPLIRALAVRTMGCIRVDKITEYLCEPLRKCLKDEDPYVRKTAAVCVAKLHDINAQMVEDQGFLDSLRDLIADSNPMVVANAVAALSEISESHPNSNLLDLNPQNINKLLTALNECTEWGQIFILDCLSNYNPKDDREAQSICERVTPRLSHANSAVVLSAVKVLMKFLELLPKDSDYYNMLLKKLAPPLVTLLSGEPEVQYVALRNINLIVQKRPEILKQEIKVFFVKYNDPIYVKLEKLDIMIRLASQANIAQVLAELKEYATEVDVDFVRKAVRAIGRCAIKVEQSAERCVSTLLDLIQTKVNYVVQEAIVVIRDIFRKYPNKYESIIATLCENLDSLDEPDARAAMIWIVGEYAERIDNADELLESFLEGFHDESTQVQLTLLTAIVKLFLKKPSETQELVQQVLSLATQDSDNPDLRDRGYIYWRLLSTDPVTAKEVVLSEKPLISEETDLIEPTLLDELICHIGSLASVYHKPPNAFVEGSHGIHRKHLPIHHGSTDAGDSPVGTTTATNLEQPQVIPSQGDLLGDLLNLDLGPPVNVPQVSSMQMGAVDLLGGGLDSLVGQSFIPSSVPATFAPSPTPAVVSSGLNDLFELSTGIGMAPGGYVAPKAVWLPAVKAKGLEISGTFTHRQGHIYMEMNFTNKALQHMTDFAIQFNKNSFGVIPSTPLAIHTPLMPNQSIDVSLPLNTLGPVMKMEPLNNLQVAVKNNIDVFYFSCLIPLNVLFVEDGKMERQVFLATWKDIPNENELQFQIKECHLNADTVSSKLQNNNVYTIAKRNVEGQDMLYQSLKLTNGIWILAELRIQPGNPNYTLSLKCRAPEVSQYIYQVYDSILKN
Assay [12] in a line: yeast V-ATPase proton transport modulators, S. cerevisiae, pHLuorin, HTS validation (AID 504600; in the data active = response above about 15%;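 note: plate controls were DMSO for no effect and reference compound for full effect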). Conditions: S. cerevisiae pHLuorin cytosolic pH, at 10 µM, stronger effect = higher value.
Assay [13] deals with anti-desmoglein-3 scFv antibody binding to human DSG3. Briefly: inhibitors of anti-DSG3 scFv binding to DSG3, pilot screen, biochemical, validation compound set, bead-based, flow cytometry (AID 588368;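 active = binding below the plate cutoff, the plate median minus 3 SD, with a reading above zero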;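 note: signal is the median channel fluorescence of bead-bound GFP antibody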). Conditions: Protein G beads, DSG3-Fc, scFv-GFP binding, at 10 µM, stronger effect = lower value.
Assay [14] can be described thus: inhibitors of fungal efflux pumps CDR1, CDR2, MDR1, pilot screen, validation compound set, multiplex, phenotypic (AID 588506;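 active = efflux inhibition above 0.42, the validation set average plus 4 SD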;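 note: Nile Red retained in cells so higher fluorescence means more efflux inhibition; 0 = negative control wells and 1 = enniatin B 25 µM full block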). The following applies: S. cerevisiae pump-expressing triplex, Nile Red efflux flow cytometry; at 10 µM; stronger effect = higher value; the pumps come from Candida albicans.
Assay [15] addresses ATP-binding cassette sub-family B member 6 (Homo sapiens) (UniProt Q9NP58). Briefly: ABCB6 transporter inhibitors, pilot screen, K562-ABCB6 cells, flow cytometry, validation set (AID 588550;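 active = inhibition above the screen-wide mean plus 3 SD, about 51%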;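 note: 0% = DMSO wells and 100% = benzethonium chloride 70 µM positive control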). The following applies: K562-ABCB6 porphyrin accumulation, 1 h, at 10 µM, stronger effect = higher value.
Assay [16] is described as follows: promoters of myeloid differentiation in arrested cells, primary screen, cell-based, GFP/MAC1 double positive, flow cytometry, validation set (AID 588685;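 active = differentiation response of at least 50%, scaled between solvent and reference control, from cells with both markers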;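 note: compound exposure lasts four days before antibody staining and flow analysis; 0% = DMSO wells and 100% = 5 µM fulvestrant positive control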). Conditions: ER-HoxA9 marrow cells, stronger effect = higher value, normalized: vehicle 0, fulvestrant 100.

Results filed as inconclusive are left out. Activity calls are given as the source filed them.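 Rule for the calls, unless noted: active = inhibition above 50%, about 3 SD of the validation set; inactive = the rest.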

Integrin beta-1 (Homo sapiens) + Integrin alpha-4 (Homo sapiens), sequence (P05556 whole entry, looked up): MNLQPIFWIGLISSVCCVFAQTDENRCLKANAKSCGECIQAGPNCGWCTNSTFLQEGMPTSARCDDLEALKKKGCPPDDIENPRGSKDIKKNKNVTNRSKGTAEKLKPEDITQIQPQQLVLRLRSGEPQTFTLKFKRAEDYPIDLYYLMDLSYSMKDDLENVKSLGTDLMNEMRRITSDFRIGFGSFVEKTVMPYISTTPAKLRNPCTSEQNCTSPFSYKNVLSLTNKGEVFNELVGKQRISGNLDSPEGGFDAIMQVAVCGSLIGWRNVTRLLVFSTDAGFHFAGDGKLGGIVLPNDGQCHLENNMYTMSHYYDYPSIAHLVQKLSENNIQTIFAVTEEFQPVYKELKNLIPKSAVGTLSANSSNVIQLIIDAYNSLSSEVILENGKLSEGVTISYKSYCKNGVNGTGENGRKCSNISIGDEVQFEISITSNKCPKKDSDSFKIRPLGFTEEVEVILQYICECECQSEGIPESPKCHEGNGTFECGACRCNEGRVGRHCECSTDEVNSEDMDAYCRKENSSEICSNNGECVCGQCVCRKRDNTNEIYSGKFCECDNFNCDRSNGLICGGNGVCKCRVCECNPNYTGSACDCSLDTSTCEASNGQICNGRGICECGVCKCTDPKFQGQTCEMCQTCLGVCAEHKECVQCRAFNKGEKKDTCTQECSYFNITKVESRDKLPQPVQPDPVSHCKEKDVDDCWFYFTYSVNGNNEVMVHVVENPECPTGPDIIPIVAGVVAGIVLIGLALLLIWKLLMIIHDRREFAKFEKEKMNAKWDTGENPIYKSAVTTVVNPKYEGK
Integrin beta-1 (Homo sapiens) + Integrin alpha-4 (Homo sapiens), sequence (P13612 whole entry, looked up): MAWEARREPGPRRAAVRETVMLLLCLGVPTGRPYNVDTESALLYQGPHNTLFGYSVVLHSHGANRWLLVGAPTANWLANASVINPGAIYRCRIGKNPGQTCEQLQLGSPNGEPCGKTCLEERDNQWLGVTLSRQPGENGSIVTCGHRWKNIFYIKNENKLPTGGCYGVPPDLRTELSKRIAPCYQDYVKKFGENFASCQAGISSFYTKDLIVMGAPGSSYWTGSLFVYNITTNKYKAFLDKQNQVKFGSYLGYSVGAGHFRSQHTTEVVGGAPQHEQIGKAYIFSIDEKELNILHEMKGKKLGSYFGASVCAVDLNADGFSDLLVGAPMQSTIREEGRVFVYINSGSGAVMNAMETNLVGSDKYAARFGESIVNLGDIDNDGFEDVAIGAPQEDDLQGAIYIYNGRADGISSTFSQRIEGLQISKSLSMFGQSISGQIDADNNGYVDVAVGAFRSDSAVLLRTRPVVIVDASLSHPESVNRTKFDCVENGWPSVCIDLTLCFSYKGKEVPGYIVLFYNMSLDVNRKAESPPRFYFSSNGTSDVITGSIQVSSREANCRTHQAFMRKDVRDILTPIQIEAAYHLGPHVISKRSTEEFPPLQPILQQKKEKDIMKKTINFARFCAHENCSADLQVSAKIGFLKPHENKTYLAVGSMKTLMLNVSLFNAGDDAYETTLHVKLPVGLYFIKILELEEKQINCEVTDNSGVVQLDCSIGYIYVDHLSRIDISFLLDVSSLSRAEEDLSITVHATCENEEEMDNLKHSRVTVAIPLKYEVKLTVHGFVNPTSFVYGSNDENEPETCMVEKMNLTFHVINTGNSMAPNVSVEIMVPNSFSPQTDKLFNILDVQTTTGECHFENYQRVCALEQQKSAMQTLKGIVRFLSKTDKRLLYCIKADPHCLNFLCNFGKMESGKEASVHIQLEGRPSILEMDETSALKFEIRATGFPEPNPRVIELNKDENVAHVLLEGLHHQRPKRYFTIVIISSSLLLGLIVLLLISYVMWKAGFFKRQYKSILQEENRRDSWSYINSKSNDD
Beta-adrenergic receptor kinase 1 (Homo sapiens), sequence (P25098 whole entry, looked up): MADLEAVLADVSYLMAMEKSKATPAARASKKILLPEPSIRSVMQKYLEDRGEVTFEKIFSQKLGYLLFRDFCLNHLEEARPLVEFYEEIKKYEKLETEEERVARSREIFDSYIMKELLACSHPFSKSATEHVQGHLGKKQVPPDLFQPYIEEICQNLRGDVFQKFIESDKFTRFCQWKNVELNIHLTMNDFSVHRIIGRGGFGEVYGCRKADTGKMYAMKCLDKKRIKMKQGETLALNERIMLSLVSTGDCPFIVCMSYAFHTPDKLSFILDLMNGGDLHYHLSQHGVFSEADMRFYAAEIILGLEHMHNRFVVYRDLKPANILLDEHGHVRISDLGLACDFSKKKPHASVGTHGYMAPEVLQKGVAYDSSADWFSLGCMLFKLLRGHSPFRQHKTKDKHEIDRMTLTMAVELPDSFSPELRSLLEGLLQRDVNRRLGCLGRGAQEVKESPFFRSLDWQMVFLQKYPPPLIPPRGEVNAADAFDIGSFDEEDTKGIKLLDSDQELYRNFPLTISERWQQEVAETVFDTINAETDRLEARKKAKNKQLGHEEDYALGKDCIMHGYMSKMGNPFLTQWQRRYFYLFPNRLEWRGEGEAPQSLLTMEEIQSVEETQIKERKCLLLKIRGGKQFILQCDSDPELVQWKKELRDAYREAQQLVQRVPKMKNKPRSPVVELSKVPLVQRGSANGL
ATP-binding cassette sub-family B member 6 (Homo sapiens), sequence (Q9NP58 whole entry, looked up): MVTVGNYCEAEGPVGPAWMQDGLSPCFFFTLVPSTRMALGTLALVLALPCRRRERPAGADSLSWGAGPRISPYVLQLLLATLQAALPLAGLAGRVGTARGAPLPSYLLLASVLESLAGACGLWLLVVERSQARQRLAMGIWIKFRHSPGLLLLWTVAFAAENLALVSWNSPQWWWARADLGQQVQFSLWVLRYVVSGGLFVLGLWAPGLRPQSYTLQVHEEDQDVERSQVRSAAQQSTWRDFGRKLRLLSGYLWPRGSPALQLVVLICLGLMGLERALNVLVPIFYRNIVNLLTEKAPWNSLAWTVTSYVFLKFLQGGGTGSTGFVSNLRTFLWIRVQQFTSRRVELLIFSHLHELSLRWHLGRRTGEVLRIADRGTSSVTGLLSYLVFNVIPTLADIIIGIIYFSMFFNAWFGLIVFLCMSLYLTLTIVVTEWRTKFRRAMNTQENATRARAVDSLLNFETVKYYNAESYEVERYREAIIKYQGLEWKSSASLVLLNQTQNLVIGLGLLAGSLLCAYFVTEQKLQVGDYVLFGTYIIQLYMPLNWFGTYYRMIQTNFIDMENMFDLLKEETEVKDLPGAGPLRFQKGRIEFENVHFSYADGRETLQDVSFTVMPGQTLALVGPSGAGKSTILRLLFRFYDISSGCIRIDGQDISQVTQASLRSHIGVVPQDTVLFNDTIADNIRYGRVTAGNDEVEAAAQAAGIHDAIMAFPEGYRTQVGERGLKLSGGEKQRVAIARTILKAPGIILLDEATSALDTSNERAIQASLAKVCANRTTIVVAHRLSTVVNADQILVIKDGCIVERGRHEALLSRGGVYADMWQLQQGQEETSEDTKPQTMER

As for `Cc1cc(=O)oc2c(CN(C)Cc3ccccc3)c(O)ccc12`, in assay [1], the percent of DMSO control GFP is 100% (inactive). The GFP response vs DMSO was 106% (inactive) in assay [2] and 94.7% (inactive) in assay [4]. Besides, in [3], the percent response of DMSO control was 105% (inactive). In addition, the GFP response, % of DMSO in assay [5] is 96.2% (inactive). The double positive events in assay [6] stood at 62.4%. The vesicle binding response in [6] is 434% (inactive). Besides, the inhibition (usually the drop in the measured response relative to a control, in per cent) is 12% (inactive) in assay [7], -2.59% (inactive) in assay [11] and 10% (inactive) in [15]. Also, the superoxide response (% of plate) in assay [8] was 97.6% (inactive). Also, in assay [9], the aptamer binding inhibition is 3% (inactive). Besides, the response in assay [10] is 0.85% (inactive); in assay [12], 1.53% (inactive). Also, the binding (% of control) in assay [13] is 97.4% (inactive). Also, the efflux inhibition (fraction of control) in [14] was 0.11 (inactive). In [16], the differentiation response was 0.24% (inactive).

Regarding `CN1CCCN=C1COC(=O)C(O)(c1ccccc1)C1CCCCC1` (stereo not given), the percent of DMSO control GFP in assay [1] was 103% (inactive). The GFP response vs DMSO in [2] was 107% (inactive); in [4], 92.7% (inactive). Further, the percent response of DMSO control in [3] is 93.1% (inactive). The GFP response, % of DMSO in assay [5] was 96.5% (inactive). Further, the double positive events in [6] is 64%. The vesicle binding response in assay [6] is 205% (inactive). Also, the inhibition in [7] is 7.85% (inactive); in [11] it was 12.1% (inactive); in assay [15], -5% (inactive). Also, in assay [8], the superoxide response (% of plate) was 98.5% (inactive). For the same compound, the aptamer binding inhibition in assay [9] was 6% (inactive). For the same compound, the response is 3.5% (inactive) in assay [10] and 4.32% (inactive) in assay [12]. In addition, the binding (% of control) in assay [13] is 91.9% (inactive). The efflux inhibition (fraction of control) in assay [14] is -0.14 (inactive). Further, the differentiation response in assay [16] was 5.13% (inactive).

In the case of `Cc1nc(N)sc1C(=O)N/N=C/c1ccco1`, the percent of DMSO control GFP in [1] was 105% (inactive). Besides, the GFP response vs DMSO in assay [2] is 107% (inactive); in assay [4] it was 114% (inactive). Besides, in assay [3], the percent response of DMSO control was 109% (inactive). The GFP response, % of DMSO in [5] was 115% (inactive). In assay [6], the double positive events came out at 62.5%. Besides, the vesicle binding response in assay [6] is 145% (inactive). For the same compound, the inhibition in assay [7] is -3.77% (inactive); in [11], 6.36% (inactive); in assay [15], -15% (inactive). The superoxide response (% of plate) in assay [8] is 89.3% (inactive). Also, the aptamer binding inhibition in [9] is -1% (inactive). For the same compound, the response in assay [10] was -0.95% (inactive); in assay [12], -5.39% (inactive). Also, in assay [13], the binding (% of control) was 105% (inactive). Further, the efflux inhibition (fraction of control) in [14] is 0.08 (inactive). The differentiation response in [16] is -4.57% (inactive).

For `CC(NC(=O)c1ccc(N2CCNCC2)c([N+](=O)[O-])c1)C12CC3CC(CC(C3)C1)C2` (stereo not given), in assay [1], the percent of DMSO control GFP is 92.8% (inactive). The GFP response vs DMSO was 111% (inactive) in [2] and 114% (inactive) in assay [4]. For the same compound, the percent response of DMSO control in assay [3] was 101% (inactive). For the same compound, the GFP response, % of DMSO in assay [5] is 92.6% (inactive). The double positive events in [6] was found to be 56.9%. Moreover, in [6], the vesicle binding response was 87.2% (inactive). The inhibition in [7] is 9.13% (inactive); in assay [11] it was -4.72% (inactive); in [15] it was 7% (inactive). Moreover, in [8], the superoxide response (% of plate) was 101% (inactive). The aptamer binding inhibition in assay [9] was -1% (inactive). The response in [10] was -1.73% (inactive); in assay [12], 0.8% (inactive). Further, the binding (% of control) in [13] was 98.2% (inactive). In addition, in assay [14], the efflux inhibition (fraction of control) is -0.1 (inactive). Moreover, the differentiation response in assay [16] is -23.2% (inactive).

In the case of `CCOC(=O)c1cccc(P(C)(C)=O)c1`, the percent of DMSO control GFP in assay [1] is 103% (inactive). The GFP response vs DMSO is 97.2% (inactive) in assay [2] and 90.1% (inactive) in assay [4]. For the same compound, the percent response of DMSO control in [3] was 114% (inactive). Also, the GFP response, % of DMSO in [5] was 104% (inactive). In assay [6], this compound came in with a double positive events of 62%. Further, the vesicle binding response in assay [6] was 67.6% (inactive). The results for the inhibition in assay [7], in assay [11] and in assay [15] were 5.77% (inactive), -7.26% (inactive) and -7% (inactive), respectively. The superoxide response (% of plate) in assay [8] is 109% (inactive). Also, the aptamer binding inhibition in assay [9] is 3% (inactive). For the same compound, the results for the response in assay [10] and in assay [12] were -6.13% (inactive) and -2.31% (inactive), respectively. For the same compound, the binding (% of control) in assay [13] is 95.8% (inactive). For the same compound, the efflux inhibition (fraction of control) in assay [14] is -0.04 (inactive). The differentiation response in assay [16] is 6.11% (inactive).

(Values after PubChem BioAssay.)
